Assay outcomes (PubChem BioAssay)
Rows were chosen to be rich in hits. Some 14% of all compounds tested hit in one or more screens of this group.
LASV entry inh: blocks Lassa virus binding to or entry into cells. actives 1.2% (n = 300,000). AID 540256. Potency, µM (doses to about 37.9 µM), for inactives: at the highest dose activity change, negative = inhibition, usual class: inhibitors. Lassa virus pseudotype entry inhibition, cell reporter; calls by dose curve; tested in HEK293 cells; note: potency is the fitted concentration of half-maximal effect; nearly all actives have a fitted effect of over 50% in size
HCV inh: inhibitors of hepatitis C virus infection | Huh7.5.1 HCVcc-Cre infection, luciferase reporter, 44 h | actives 3.4% (n = 340,000) | AID 651820 | Potency, µM (highest dose often 41.8 µM), for inactives: at the highest dose activity change, negative = inhibition, usual class: inhibitors; note: potency is the fitted concentration of half-maximal effect
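Cells (1,000/well) were plated 4 h before compound, then infected with HCVcc-Cre virus (~0.5 moi). After 44 h further culture, infection was read as luciferase luminescence following a 15 min substrate incubation at room temperature.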
Pf growth 48h: P. falciparum growth inhibition at 48 hours (one generation). P. falciparum luciferase growth in erythrocytes, 48 h. actives 5.9% (n = 310,000). Potency, µM (doses to about 28.7 µM), for the others: at the highest dose activity change, negative = inhibition, hits mostly inhibitors; note: potency is the fitted concentration of half-maximal effect
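A one-generation exposure of luciferase-tagged malaria parasites in RPMI 1640/Albumax erythrocyte culture, 37 C and 5% CO2. Inhibition is inferred from decreased luminescence after adding detection reagent.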
Pf growth 96h: P. falciparum growth inhibition at 96 hour, primary screen for plastid delayed-death inhibitors | P. falciparum luciferase reporter growth, 96 h | Potency, µM (top dose mostly 28.7 µM), for the others: at the highest dose activity change, negative = inhibition, usual class: inhibitors | actives 6.9% (n = 320,000); note: potency is the fitted concentration of half-maximal effect
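Delayed-death screen, second-generation endpoint: infected erythrocytes, 2% hematocrit, 0.05% parasitemia final; 96 hours at 37 C, 5% CO2; luciferase detection reagent; luminescence decrease equals reduced growth.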
Marburg entry inh: blocks Marburg virus binding to or entry into cells; Potency, µM (titrated, usually from 37.8 µM), for the others: top-dose activity change, negative = inhibition, actives largely listed as inhibitors; actives 1.8% (n = 300,000); Marburg virus pseudotyped entry inhibition, cell reporter; calls by dose curve; tested in HEK293 cells; note: potency is the fitted concentration of half-maximal effect
HCMV inh: inhibitors of human cytomegalovirus | actives 4.5% (n = 410,000) | activity change, negative = inhibition, % at 57.5 µM | HFF cells, HCMV-luciferase reporter, 72 h; hits give low values | AID 1259415; in the data active = activity change below about -60%; inconclusive = no clear call, values can overlap the other calls; inactive = above about -39%
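Two-dose cell screen: HFF monolayers treated with compounds and infected with luciferase-expressing HCMV at 1 PFU/cell, 72 h at 37C, then lysed for luciferase measurement.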
The depositor's hits bear a star; u = inconclusive; x = no result shown; [ ] = another dose, or the depositor's remark. Unless noted, calls come from the whole dose curve; as a rule, active = well fitted inhibition curve with a large enough effect; inconclusive = small, poorly fitted or top-dose-only effect, or another doubt; inactive = no such curve, though single readings can be large or run the other way. % is set by controls: 0 for no effect and ±100 for the full control effect.

SMILES | LASV entry inh | HCV inh | Pf growth 48h | Pf growth 96h | Marburg entry inh | HCMV inh
Cc1nn(C(=O)COc2ccccc2)c(C)c1Sc1ccccc1 | -4%[46.1 µM] | x | x | x | -24%[46.1 µM] | -32
Cc1ccc(CNC(=O)CSc2c3c(nc4ccc(Cl)cc24)CCCC3)o1 | 7.3µM* | u | x | u | u | 26
Cc1ccc(N(Cc2cccs2)C(=O)c2ccccc2Cl)cc1 | 0%[46.1 µM] | x | x | x | u | 0
O=C(Nc1ccc(CN2CCCCC2)cc1)c1cc(Br)ccc1Cl | -19% | u | 12µM* | u | u | u
NC(=O)c1cc([N+](=O)[O-])ccc1NCCc1ccccc1 | x | 11µM* | -1% | 13µM* | x | -12
C=CCNC(=O)c1c(N)n(Cc2ccco2)c2nc3ccccc3nc12 | u | -26% | 30% | 35% | -30% | -6
Nc1nc(N2CCN(C(=O)c3ccco3)CC2)nc2ccccc12 | 26% | -3% | u | -6% | 16% | 78
CCOc1cc(/C=N/NC(=O)c2ccccn2)ccc1OC(=O)c1cccs1 | 9% | 12% | 29% | 9.3µM* | 12% | 59
COc1ccc2c(c1)C(=O)CC(c1ccccc1F)O2 (stereo not given) | -18% | u | -5% | 6% | 5% | -17
CCN1CCN(c2sc(S(C)(=O)=O)nc2S(=O)(=O)c2ccc(C)cc2)CC1 | x | u | -18% | u | x | -91*
COc1ccc(CN2CCCC(C(=O)c3ccccc3SC)C2)cc1O (stereo not given) | x | -7% | u | 0% | x | -21
O=C1Cc2c([nH]c3ccc(Br)cc23)-c2ccccc2N1 | u | u | x | x | u | -75*
CCN(CC(=O)Nc1ccc(NC(C)=O)cc1)C(=O)Cc1ccc(Cl)c(Cl)c1 | x | u | -2% | u | 1%[46.1 µM] | -64*
O=C(COc1ccc(Cl)cc1)NCC(c1ccco1)S(=O)(=O)c1ccc(F)cc1 (stereo not given) | -27%[46.1 µM] | x | x | x | x | -15
O=C(CCN1CCCCC1)Nc1ccc(Br)cc1C(=O)c1ccccc1 | -9%[46.1 µM] | u | u | 247% | 13µM* | u
CCOC(=O)CC1C(=O)NCCN1C(=S)NC(=O)c1ccc(C)c(Br)c1 (stereo not given) | x | x | x | x | x | -33
COc1cccc(Cn2nc3c4cc(F)ccc4n(Cc4ccc(F)cc4)cc-3c2=O)c1 | 25% | 15% | -1% | 1.7µM* | -4%[46.1 µM] | -23
CCOC(=O)C1=C(C)NC2=C(C(=O)c3ccccc32)C1c1ccc([N+](=O)[O-])o1 (stereo not given) | -23% | -12% | 13µM* | u | u | 28
Nc1nc2c(ncn2[C@H]2C[C@H](O)[C@@H](CO)O2)c(=O)[nH]1 | x | -7% | 6% | 3% | x | u
O=C(O)CCCC(=O)Nc1ccc(-n2ccc(C(F)(F)F)n2)cc1 | x | 25% | 4% | 16% | x | -21
Clc1cccc(-c2ccc(C=Nc3ccc(N4CCOCC4)cc3)o2)c1 | 7% | 29% | 4% | 10µM* | 19% | u
C[C@@H]1CN([C@H](C)CO)C(=O)c2cc(Br)cnc2O[C@H]1CN(C)Cc1ccccc1F | x | x | x | x | x | -7
CCCN(C(=O)CSc1ncccn1)C1CCS(=O)(=O)C1 (stereo not given) | x | 8% | x | x | x | -13
COc1ccc2c(c1)c(/C=C/c1cc[n+](C)cc1)cn2C | x | -21% | 1.2µM* | 0.37µM* | x | -98*
Cc1onc(-c2ccccc2)c1C(=O)N1CCN(C/C=C/c2ccccc2)CC1 | x | -1% | x | 2.1µM* | 1% | -12
CCCNc1c(NC(=O)COc2ccc(Cl)cc2)c(=O)oc2ccccc12 | x | -6% | 0.066µM* | u | x | -36
CCc1cc2c(cc3c(=O)n(CC(=O)N4CCCCC4)ncn32)s1 | x | x | x | x | 10%[46.1 µM] | -38
